SMILES strings stand for the structures. Some of the results follow. Unmarked numbers belong to inactive results.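 The calls were made as follows: active = percent inhibition of 50% or more; inactive = the rest.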

This assay has as its system Hepatitis C virus NS3 helicase. Nature of the assay: NS3h DNA-binding blockers re-examined – biochemical, fluorescence polarization, ChemBridge library, confirmation (AID 720485). As to conditions: NS3h binding to Cy5-dT15 DNA, at 100 µM, active compounds read high. For orientation: Polarisation of emitted light reports the rotation of a fluorescent probe.

As for `CCOc1cc(C=C2C(=O)NC(=O)NC2=O)cc(Br)c1OCCOc1ccccc1C`, the inhibition was 23.5%.

As usually defined, the inhibition is the change of the read-out against control, counted positive when it falls.
